Assay outcomes deposited in PubChem by National Center for Advancing Translational Sciences (NCATS).
Shiga inhibitor = Shiga toxin inhibition; Vero cells, Shiga toxin protein synthesis inhibition reporter; inhibition, % at 38.7 µM; 9.2% of 290,000 active; AID 2315; in the data active = inhibition mostly above about 28%, no sharp cut-off; inactive = mostly below about 43%; note: 0% is about no effect
CHX counter = counter-screen for Shiga toxin inhibitors: cycloheximide protein synthesis inhibition | cell reporter, cycloheximide protein synthesis inhibition counterscreen | max response, % | 12% of 300,000 active | AID 2314; in the data active = max response mostly above about 13%, no sharp cut-off; inactive = mostly below about 14%; note: read at 38.3 µM for the half of the compounds with a filed dose; 0% is about no effect
Pf growth 48h = P. falciparum growth inhibition at 48 hours (one generation). P. falciparum luciferase growth in erythrocytes, 48 h. Potency, µM (doses to about 28.7 µM), without a hit: top-dose activity change, negative = inhibition, usual class: inhibitors. 5.9% of 310,000 active. AID 504832; note: potency is the fitted concentration of half-maximal effect; % is set by controls: 0 for no effect and ±100 for the full control effect
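Firefly luciferase activity from engineered P. falciparum reports growth; inhibitors lower the luminescent signal. Cultures contained 2% hematocrit erythrocytes at 0.1% final parasitemia.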
Pf growth 96h = P. falciparum growth inhibition at 96 hours. P. falciparum luciferase reporter growth, 96 h. Potency, µM (series often up to 28.7 µM), without a hit: at the highest dose activity change, negative = inhibition, usual class: inhibitors. 6.9% of 320,000 active; note: potency is the fitted concentration of half-maximal effect; % is set by controls: 0 for no effect and ±100 for the full control effect
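96 h incubation, 37 C, 5% CO2, of luciferase-reporter P. falciparum-infected RBCs (2% hematocrit, 0.05% parasitemia final) with test compounds; endpoint luminescence.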
The depositor's hits bear a star; i = inactive; ? = inconclusive; · = no result given. Only some compounds are listed: those with a hit (about 21% of all), similar ones and a draw of the others. Unless noted, calls come from the whole dose curve; as a rule, active = well fitted inhibition curve with a large enough effect; inconclusive = small, poorly fitted or top-dose-only effect, or another doubt; inactive = no such curve, though single readings can be large or run the other way.

SMILES | Shiga inhibitor | CHX counter | Pf growth 48h | Pf growth 96h
COC(=O)c1cc(OC)c(OC)cc1NC(=O)Nc1ccccc1OC | -23 | 1 | 8% | ·
Clc1ccc(C2[C@H]3CN(Cc4cccnc4)[C@H](c4ccccc4)C34CC2(c2ccccc2)C4)cn1 (stereo partly drawn) | -6 | -4 | 10µM* | 8.3µM*
CC(=O)Nc1ccc(NC(=O)c2ccc(Cl)nc2)cc1 | -5 | -2 | 40% | -1%
O=C(COc1cccnc1[N+](=O)[O-])NCc1cccs1 | 7 | 6 | ? | 43%
Cc1cc(C)nc(NC(=NCCc2c[nH]c3ccccc23)NC(=O)Nc2ccc(Cl)cc2)n1 | -17 | -3 | 2.9µM* | 0.59µM*
COc1ccc(NS(=O)(=O)c2csc(C(=O)N3CCCC3)c2)c(OC)c1 | 19 | -4 | ? | 23%
CCn1c(/C=C/c2ccccc2[N+](=O)[O-])nc2ccccc2c1=O | 27 | 11 | -21% | ?
CCN1CCN(c2ccc(S(=O)(=O)N3CCOCC3)cc2NC(=O)/C=C/c2ccc(OC)cc2OC)CC1 | · | · | 10µM* | ?
Cc1cc(C(=O)NCCC(c2ccccc2)c2ccccc2)c(C)o1 | 40 | 26* | · | ?
Cc1ccc(C(=O)C(C)OC(=O)Cc2n[nH]c(=O)c3ccccc23)cc1 (stereo not drawn) | · | · | ? | 18%
Cc1c(C(=O)N2CCC3(CC2)CC(=O)c2ccccc2O3)cccc1[N+](=O)[O-] | · | · | -21% | ?
Cn1c(=O)c2c(ncn2CC(=O)OCc2ccccc2)n(C)c1=O | 17 | -3 | 3% | -18%
O=C(CCNC(=O)Cn1ccc2ccccc2c1=O)NCCN1CCN(c2cccc(Cl)c2)CC1 | 2 | 5 | -10% | 0%
Cc1ccc(CNCC(O)(c2ccccc2)c2ccc(Cl)cc2)cc1 (stereo not drawn) | 9 | -1 | 0.83µM* | 1.7µM*
CCN1CCN(S(=O)(=O)c2ccc(C(=O)Nc3sc4c(c3C(N)=O)CCN(CC)C4)cc2)CC1 | -35 | -5 | ? | ?
COc1ccc(N2CC(C(=O)N3CCN(Cc4ccc5c(c4)OCO5)CC3)CC2=O)cc1 (stereo not drawn) | -5 | -2 | -4% | 0%
COc1ccc(C(CNC(=O)c2ccc(Cl)c(NC(=O)c3cccs3)c2)N2CCCC2)cc1 (stereo not drawn) | · | · | 10µM* | 8.3µM*
CCOC(=O)C1=C(C)NC(C)=C(C(=O)OCC)C1c1cccs1 | 11 | -1 | 9.3µM* | 9.3µM*
Cc1[nH]c(=O)n(C(C)(C)C)c(=O)c1Cl | 0 | -1 | · | ·
CC1CCN(c2oc(-c3ccccc3Cl)nc2C#N)CC1 | 99* | 37* | 75% | 74%
Cc1cc(C(=O)NNc2c(Cl)cccc2Cl)n(C(C)(C)C)n1 | 6 | -2 | ? | ?
O=C(O)c1ccc(N=NN2CCCCC2)cc1 | 57 | 53* | 0% | 38%
O=S(=O)(Nc1ccc2c(c1)nc1n2CCN(Cc2ccccc2)C1)c1ccc(F)cc1 | -13 | -5 | 12µM* | -16%
CC1(C)CC2(CC(c3ccc(F)cc3)c3ccc(O)cc3O2)NC(=S)N1 (stereo not drawn) | -7 | -3 | 2.3µM* | -16%
OCc1nc2c(ccc3ccccc32)[nH]1 | 10 | 12* | 19% | -15%
SMILES | Shiga inhibitor | CHX counter | Pf growth 48h | Pf growth 96h
O=S(=O)(c1ccc(Cl)s1)N1CCN(CCc2ccccc2)CC1 | -21 | -1 | -5% | 7%
O=C(c1cccn2c(=O)c3ccccc3nc12)N1CCN(c2ccccn2)CC1 | -5 | -2 | 2% | i
COc1ccc2c(CC(=O)Nc3ccc(OC)c(NS(=O)(=O)c4ccc(F)cc4)c3)coc2c1 | 13 | 5 | ? | 15µM*
Cc1ccc(C(=O)Nc2ccccc2C(=O)N2CCN(c3ccccc3)CC2)cc1 | -7 | -3 | 22% | 114%
COc1ccc(CCC(=O)Nc2ccc(Cl)c(S(=O)(=O)N3CCCC3)c2)cc1 | -3 | 7 | 9.3µM* | ?
COc1ccc(CNC(=O)N2CCN(C(=O)c3ccccc3)CC2)cc1 | · | · | -12% | 32%
CC(=O)Nc1ccc(C(=O)Nc2ccc(S(=O)(=O)N3CCOCC3)cc2)cc1 | 27 | 16* | ? | 8.3µM*
COc1cc(CNc2ccc3[nH]c(=O)[nH]c3c2)ccc1OCc1ccc(C)cc1 | 118* | 26* | 43% | 36%
CCC(C)(C)C(=O)Nc1ccc(OC)cc1[N+](=O)[O-] | -2 | 1 | 13% | 0%
NS(=O)(=O)c1cc(-c2nn[nH]n2)c(NCc2cccs2)cc1Cl | · | · | -10% | 12µM*
CC[C@H](C)Cc1cn([C@@H](CCCN=C(N)N)C(=O)NCCCCCCCCCCC(=O)N2CCNCC2)nn1 | · | · | 4.7µM* | ?
O=C(/C=C/c1cccc([N+](=O)[O-])c1)Nc1cccc(NC(=O)c2cccs2)c1 | 75 | 9 | -30% | 4.1µM*
Cc1cc(C)cc(NC(=O)CSc2nnc(-c3ccccc3Br)o2)c1 | -12 | 1 | · | ·
C/C(CC(=O)Nc1ccc(Cl)c(C(F)(F)F)c1)=N\NC(N)=S | 73 | 20* | 45% | 35%
Cc1ccc2c(CN3C(=O)NC(C)(c4ccc5c(c4)OCO5)C3=O)cc(=O)oc2c1 (stereo not drawn) | 19 | 5 | 4.1µM* | ?
Cc1ccccc1/C=N/NC(=O)c1sccc1C | 66* | 38* | 306% | 294%
Cc1ccc(-n2c(C)cc(/C=c3/sc4nc5ccccc5n4c3=O)c2C)cc1 | 87* | 35* | 127% | -39%
COc1ccc(/C(N)=N/OC(=O)c2ccc([N+](=O)[O-])c(C)c2)cc1OC | 8 | 5 | 23% | ?
O=C(Nc1cccc2cccnc12)c1cccc([N+](=O)[O-])c1 | 69* | 35* | 79% | 22%
CCCCNc1nc(Nc2ccc(C)c(Cl)c2)c2cnn(C)c2n1 | -3 | -2 | ? | 55%
COc1ccc(-c2cc(C(=O)Nc3cccnc3Cl)no2)cc1OC | 1 | -2 | 11% | ?
O=C(NC(=S)Nc1ccc(N2CCOCC2)cc1)c1cccs1 | 73* | 41* | 45% | 0%
O=C(COc1ncnc2cc(Cl)ccc12)c1ccccc1 | 98* | 45* | 21% | 49%
COc1ccc(C(c2c(NC(C)=O)sc3c2CCCC3)N2CCN(CCO)CC2)cc1OC (stereo not drawn) | 3 | 0 | 4.7µM* | ?
O=C(NCc1ccco1)c1cnn2c(C(F)F)cc(-c3ccccc3)nc12 | -22 | -4 | -12% | ·
SMILES | Shiga inhibitor | CHX counter | Pf growth 48h | Pf growth 96h
CCOc1ccccc1NS(=O)(=O)c1ccc2c(c1)NC(=O)CCS2 | -5 | 0 | -10% | ?
Cc1nc2sc(-c3ccccc3)cc2c(=O)n1N | 56* | 44* | 4% | 115%
CC(C)NC(=O)COC(=O)C1CSC2(c3ccc(Br)cc3)CCC(=O)N12 (stereo not drawn) | 14 | 5 | 7% | 4%
COc1cc(NC(=O)c2ccno2)cc(C(=O)Nc2cccc(C(F)(F)F)c2)c1 | -7 | -3 | ? | ?
CCCNC(=O)c1c(NC(=O)C2COc3ccccc3O2)sc2c1CCCC2 (stereo not drawn) | -8 | -2 | 5% | 10µM*
O=C(N/N=C\c1cccc([N+](=O)[O-])c1O)C1COc2ccccc2O1 (stereo not drawn) | -7 | -4 | -6% | -11%
CCN1CCc2c(sc(NC(=O)c3ccc4ccccc4c3)c2C(N)=O)C1 | 28 | 20* | 12µM* | ?
Cc1c(CCOC(=O)CC23CC4CC(CC(C4)C2)C3)sc[n+]1Cc1ccccc1 | -14 | 2 | 7.4µM* | ?
COC(=O)C1=CN(C(C)c2ccccc2)C=C(C(=O)OC)C1c1cc(OC)c(OC)c(OC)c1 (stereo not drawn) | -1 | 8 | 1.5µM* | 33%
O=C(Cn1c(=O)oc2ccccc21)NCCc1ccccc1Cl | 20 | -1 | 15% | 13%
